Screening data deposited in PubChem BioAssay by National Center for Advancing Translational Sciences (NCATS).
Hits are enriched below; roughly 8% of the tested compounds scored in any of these assays.
Marburg entry inh: Marburg virus entry inhibition | Marburg virus pseudotyped entry inhibition, cell reporter | Potency, µM (doses to about 37.8 µM), inactives show top-dose activity change, negative = inhibition, usual class: inhibitors | 1.8% of 300,000 active; calls by dose curve; tested in HEK293 cells; further: potency means the concentration at half of the fitted maximal effect; on the % scale 0 is the no-effect control and ±100 the full control effect
Lassa entry inh: blocks Lassa virus binding to or entry into cells | Potency, µM (titrated, usually from 37.9 µM), for inactives: at the top dose activity change, negative = inhibition, actives largely listed as inhibitors | 1.2% of 300,000 active | Lassa virus pseudotype entry inhibition, cell reporter; calls by dose curve; tested in HEK293 cells; further: potency means the concentration at half of the fitted maximal effect; on the % scale 0 is the no-effect control and ±100 the full control effect; nearly all actives have a fitted effect of over 50% in size
HCV inh: blocks hepatitis C virus. 3.4% of 340,000 active. Potency, µM (titrated, usually from 41.8 µM), inactives show at the top dose activity change, negative = inhibition, usual class: inhibitors. Huh7.5.1 HCVcc-Cre infection, luciferase reporter, 44 h. AID 651820; active means well fitted inhibition curve with a large enough effect; inconclusive means small, poorly fitted or top-dose-only effect, or another doubt; inactive means no such curve, though single readings can be large or run the other way; further: potency means the concentration at half of the fitted maximal effect; on the % scale 0 is the no-effect control and ±100 the full control effect
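1,000 cells/well; 4 h culture; + compound; + HCVcc-Cre (~0.5 moi); 44 h; luciferase substrate, RT 15 min; read 15 sec.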
FMDV antiviral: foot and mouth disease virus antiviral activity | 1.2% of 410,000 active | FMDV antiviral cell-based qHTS | AID 1159524 | Potency, µM (top dose mostly 57.9 µM), inactives show top-dose activity change, negative = inhibition, hits mostly inhibitors; calls by dose curve; tested in HEK293T cells; further: read-out not given here; potency means the concentration at half of the fitted maximal effect; on the % scale 0 is the no-effect control and ±100 the full control effect; nearly all actives have a fitted effect of over 45% in size
HCMV antiviral: human cytomegalovirus inhibition; AID 1259415; HFF cells, HCMV-luciferase reporter, 72 h; hits give low values; 4.5% of 410,000 active; activity change, negative = inhibition, % at 57.5 µM; in the data active means activity change below about -60%; inconclusive means no clear call, values can overlap the other calls; inactive means above about -39%; further: on the % scale 0 is the no-effect control and ±100 the full control effect
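Screen run at 2 compound doses on HFFs infected with reporter HCMV, MOI 1 PFU/cell. Luciferase activity from cell lysates at 72 h post infection gave inhibition relative to buffer-only and Salinomycin wells.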
SARS PLpro yeast: SARS-CoV PLP inhibition in yeast; AID 485353; Potency, µM (series often up to 32.9 µM), for inactives: top-dose activity, positive = growth rescue, actives largely listed as activators; 0.19% of 330,000 active; S. cerevisiae expressing SARS-CoV PLpro, growth rescue; calls by dose curve; further: potency means the concentration at half of the fitted maximal effect; 0% is about no effect; nearly all actives have a fitted effect of over 55% in size
Numbers without * were called inactive; ? = inconclusive; · = no result given; + = active, no number; ! = a repeat was not active; [ ] = remark or other dose.

SMILES | Marburg entry inh | Lassa entry inh | HCV inh | FMDV antiviral | HCMV antiviral | SARS PLpro yeast
CCC(C)NC(=O)c1ccc(-n2c(-c3ccccc3)cc3c2CCCC3)cc1 (stereo not given) | · | ? | · | 12% | 24 | ·
CCOc1ccc(S(=O)(=O)/N=C(/Nc2ccc(OC)cc2)c2ccccc2)cc1 | -3% | ? | -5% | 89% | -25 | 3%
CCOC(=O)N1CCC(NC(=O)c2ccc3c(c2)N(Cc2ccc(F)cc2)CCS3)CC1 | -1% | · | 18µM* | ? | -25 | 6%
CCn1c(SCc2ccc(C(=O)Nc3cc(C)cc(C)c3)cc2)nnc1-c1ccncc1 | ? | -23% | 11µM* | 18µM* | -62* | 0%
O=c1c2oc3ccccc3c2n(Cc2ccc(Cl)cc2)c(=O)n1Cc1ccco1 | · | 5%[46.1 µM] | · | -22% | 0 | ·
CC(C)c1nc(SCC(=O)N2CCCC2)c2ccccc2n1 | 23% | 3% | ? | -24% | -78* | 1%
O=S(=O)(NCc1csc(-c2ccccc2)n1)c1ccccc1 | 5%[46.1 µM] | -8%[46.1 µM] | · | 7% | 43 | ·
COc1ccc(C)cc1NC(=S)NC(C)c1ccc(OC)c(OC)c1 (stereo not given) | · | · | 11µM* | 24% | ? | -1%
C#Cc1ccc(-n2nc3ccccc3c2OC)cc1 | · | · | · | · | 25 | ·
Cc1cc(C(=O)CSc2nc(N)cc(N)n2)c(C)n1CC1CCCO1 (stereo not given) | 4%[46.1 µM] | 9%[46.1 µM] | -24% | -1% | -25 | 3%
COc1cc(N2CCCC2)c(OC)cc1/C=C(/C#N)c1cccc(F)c1 | ? | -29% | ? | -18% | · | -10%
CN1CC2=Cc3ccccc3OC23Oc2ccccc2C=C3C1 | ? | ? | -28% | ? | -80* | 1%
CSCCC(NS(=O)(=O)c1ccc(C)cc1)C(=O)N1CCN(C(c2ccccc2)c2ccccc2)CC1 (stereo not given) | ? | 3.5µM* | ? | 4% | -6 | -1%
O=C(NCc1ccco1)C1CCN(C(=O)c2ccc(Cl)cc2)CC1 | · | · | 18% | -22% | -10 | 3%
CCCCn1c(O)c(C(C)=NCc2cc(OC)cc(OC)c2)c(=O)[nH]c1=O | -21% | -1% | ? | -7% | -10 | -12%
O=C(Nc1ccc(N2CCN(C(=O)c3ccccc3F)CC2)cc1)c1cncc(Br)c1 | ? | ? | ? | 32µM* | -90* | ?
CCOC(=O)Cn1c(=O)n(C2CCCCC2)c2nc(-c3ccc(CC)cc3)nc(C(N)=O)c21 | · | 15%[46.1 µM] | · | -13% | 2 | ·
CCN(CC)c1ccc2cc(C(C)=O)c(=O)oc2c1 | 11% | ? | -22% | 50% | 45 | -3%
O=C(C1CC1)N1CCC(c2nc(-c3ccc(S(=O)(=O)NCC4CCCO4)cc3)no2)CC1 (stereo not given) | ? | ? | ? | ? | -96* | -3%
CN(C)c1ccc(/C=N/NC(=S)NCc2ccco2)cc1 | ? | 2.1µM* | -4% | -8% | -9 | 7%
Cc1ccccc1Nc1nc(N2CCOCC2)nc(N2CCOCC2)n1 | 6.3µM* | -29%[46.1 µM] | -17% | -26% | + | -7%
CCS(=O)(=O)Nc1ccc(C2=NN(C(=O)c3ccco3)C(c3ccc(Cl)o3)C2)cc1 (stereo not given) | ? | ? | 22µM* | 28µM* | 2 | 8%
COc1cc(/C=C2\SC(=O)NC2=O)ccc1Oc1ccc([N+](=O)[O-])cn1 | 7%[46.1 µM] | -1% | 6% | -18% | -60* | -1%
Cn1nc(C(F)(F)F)c(-c2cccc(C(F)(F)F)c2)c1NC(=O)c1ccco1 | · | · | -6% | -22% | -71* | -4%
O=C1C=C(NCCc2cc(Br)c(O)c(Br)c2)C(=O)c2ncccc21 | ? | 2.8µM* | ? | 10µM* | -100* | ·
SMILES | Marburg entry inh | Lassa entry inh | HCV inh | FMDV antiviral | HCMV antiviral | SARS PLpro yeast
CCC(C(=O)Nc1cc(Cl)c(OC)cc1OC)c1ccccc1 (stereo not given) | ? | ? | ? | -22% | -18 | -1%
CC(C)(C)n1ncc2c(=O)n(Cc3ccc(Cl)c(Cl)c3)cnc21 | 2%[46.1 µM] | 11% | 13% | -5% | 16 | 0%
CCOc1ccc2nc(NC(=O)c3ccc(C)o3)sc2c1 | ? | 8.9µM* | ? | -44% | 48 | ·
COc1cc(NC(=O)c2ccccc2F)ccc1NC(=O)c1ccccc1Cl | -4%[46.1 µM] | -10%[46.1 µM] | ? | 5% | ? | -1%
O=C(/C=C/c1ccco1)Oc1cccc2cccnc12 | ? | 6% | ? | 11% | -72* | -7%
COc1ccc(-c2ccc(NC(=O)c3ccco3)cc2)nn1 | ? | ? | -20% | 11µM* | 7 | -1%
COc1ccc(S(=O)(=O)c2cn(Cc3ccccc3)c3cc(N4CCCC4)c(F)cc3c2=O)cc1 | · | -23%[46.1 µM] | · | -4% | 8 | ·
Cc1ccnc(Nc2nc(-c3sc(C)nc3C)cs2)c1 | 5.6µM* | 15%[46.1 µM] | 8.9µM* | -9% | -107* | ·
CCn1c(N2CCN(Cc3ccc([N+](=O)[O-])cc3)CC2)nc2ccccc21 | · | · | -9% | ? | -6 | 1%
CCCN(Cc1ccc(N(CC)CC)cc1)CC1CC1 | ? | -21% | 10µM* | · | -66* | -1%
Cc1ccc(Nc2nc(Oc3ccc(OCc4ccccc4)nn3)nc(N3CCOCC3)n2)cc1 | ? | -3% | -5% | ? | 35 | 0%
CCOC(=O)[C@]12C[C@@H]3OCCN(C(=O)N[C@@H]1c1ccccc1)[C@@H]32 | 2%[14.2 µM] | · | · | · | · | ·
CN(C(=O)c1ccncc1)C1CCCN(Cc2ccccc2F)C1 (stereo not given) | 18%[46.1 µM] | 4%[46.1 µM] | -1% | -6% | 1 | -7%
COc1ccccc1NC(=O)Nc1nc(CC(=O)N2CCN(c3ccccc3OC)CC2)cs1 | ? | ? | 10µM* | 28µM* | -11 | -1%
COC(=O)c1[nH]c2cc(OC)ccc2c1NC(=O)CCN1CCN(c2ccccc2)CC1 | -13% | -3% | -12% | -11% | -3 | 7%
COc1ccc(/C=C/C(=O)c2ccc(Cl)s2)cc1O | 14% | 2% | -5% | -6% | 15 | -29%
O=C(Nc1cccc(Br)c1)Oc1cccc2cccnc12 | · | · | · | -15% | -35 | ·
COc1ccc(-n2cc(-c3ccccc3)nc2SC)cc1 | · | · | ? | 60% | 25 | -19%
CC(C)(C)c1cc(NCCCn2ccnc2)n2ncc(-c3ccc(Cl)cc3)c2n1 | ? | ? | 25µM* | 6% | -21 | -20%
COc1ccc(/C=N/NC(=O)c2ccc3c(c2)OCCO3)cc1[N+](=O)[O-] | 19% | 13% | -8% | -5% | -22 | 0%
CN(C)CCNC(=O)c1cccc(-c2cnc3c(NC=O)cc(-c4ccc(S(C)(=O)=O)cc4)cn23)c1 | · | · | · | 6% | -66* | ·
N#Cc1c(NC(=O)CSc2ncn[nH]2)sc2c1CCCCC2 | 0.46µM* | -82%[14.3 µM] | ? | 8.9µM* | -64* | -1%
